# Test results taken from ChEMBL document CHEMBL3988442, “University of Dundee, Small-Polar-MMV Screening Library” (2021).
# Screen size: about 53,000 compounds; about 900 (1.7%) showed an effect of 50% or more. Many of the other results were omitted from the sample, so strong results are more common in it than they were.
# Test system: Mycobacterium tuberculosis
# Assay: Cornell - Phenotypic assay to identify agents that inhibit growth of Mycobacterium tuberculosis
# Format: functional
# Set-up: scale not given: direction of the effect not stated beside the values
# Conditions: 10 mM as filed; unlikely as a test dose
row,SMILES,Percent Effect
1,COc1cccc2cc(CNCc3ccc(N4CCCC4)nc3)oc12,-14.56%
2,CCc1ccc(S(=O)(=O)Nc2c(C)cccc2C(=O)O)s1,52.73%
3,CCn1ccc(-c2cc(NCCCOc3cccc(C)c3)nc(C)n2)n1,27.92%
4,O=C1NCCN1C(CNS(=O)(=O)C1CC1)Cc1cccc(F)c1 (stereo not given),21.82%
5,CCN1C(=O)CC[C@@H]2N(C(=O)CCn3nccc3C)CCCC[C@@]21C,10.33%
6,CCn1cc(S(=O)(=O)NC(=O)CCc2c[nH]c3ccccc23)cn1,53.27%
7,OCc1ccc(CN(CCCn2ccnc2)Cc2cccnc2)o1,33.2%
8,CC(C)c1nc(S(=O)(=O)Nc2ccnn2C2CCCC2)c[nH]1,106.1%
9,CS(=O)(=O)C1CCN(S(=O)(=O)c2ccc(F)c(F)c2)CC1,25.65%
10,Cl.O=C1NC2(CCNCC2)CC1c1ccccc1 (stereo not given),100.2%
11,CN(C)c1ncc(-c2ccncc2)c(CCNC(=O)C2CC2)n1,23.54%
12,CCC(C)NC(=O)CS(=O)(=O)Cc1ccccc1Cl (stereo not given),2.34%
13,Cc1cccc(OC2CCN(c3ccc(C#N)cn3)CC2)n1,4.434%
14,CNCC(=O)N1CCC(c2cccc(Oc3ccccc3)n2)CC1,5.467%
15,CNc1ncc2c(n1)CN(CCc1ccc(Cl)cc1)C2=O,6.698%
16,Cc1cccc(C(=O)N2C[C@@H](OCc3ccncc3)[C@@H]3OCCC[C@@H]32)n1.O=C(O)C(F)(F)F.O=C(O)C(F)(F)F,29.52%
17,CC(C)(C)c1ncc(C(=O)NCCNC(=O)c2cccs2)s1,-14.14%
18,Cc1nc(CCN2CCC(Oc3ccccc3F)CC2)c(C)s1,4.042%
19,CC(CO)NC(=O)c1ccc(NCc2ccc(F)c(F)c2)cc1 (stereo not given),4.78%
20,Cc1ccc(-c2cc(C(F)(F)F)nc(N3CCOCC3)n2)s1,4.079%
21,CC(=O)N1CC(c2n[nH]c3ncccc23)C1,-13.82%
22,CN1CCN([C@@H]2CN(C(=O)c3cc4cccc(F)c4[nH]3)C[C@H]2O)CC1,38.63%

row,SMILES,Percent Effect
1,CC(C)c1noc(CCNC(=O)N2CCN(c3cccs3)CC2)n1,4.976%
2,COc1cc(C2Nc3cc(Cl)ccc3C3=NCCN32)cc(OC)c1OC (stereo not given),-27.36%
3,CCc1cccc(NC(=O)CNc2ccccc2OCCC(=O)OC)c1,45.3%
4,Cc1cn2c(n1)CCC(NC(=O)c1[nH]nc(C)c1Br)C2 (stereo not given),-35.87%
5,O=C(NC1CC1)N1C[C@H]2CN(Cc3cccc(F)c3)C(=O)[C@H]2C1,-1.024%
6,Cc1nc(C)n(CC2CCCN(Cc3cccnc3)C2)n1 (stereo not given),6.124%
7,COCC(C)NC(=O)NCCCc1cc(N)n(-c2ccccc2)n1 (stereo not given),4.106%
8,COc1ccc(C(=O)NS(C)(=O)=O)cc1-c1ccccc1,36.61%
9,Cc1ncc(CNC(=O)CCc2cccs2)c(C2CCCN2C)n1 (stereo not given),-2.251%
10,COCCn1ccc(=O)c(OCC(=O)Nc2cccc(OC)c2)c1C,-5.179%
11,CCc1nc(CN(C)C(=O)CSC)no1,7.399%
12,COCC(=O)NC(c1ccccc1)c1ccc2c(c1)CCCO2 (stereo not given),34.89%
13,CC(C)c1ccc(CN[C@@H]2COC[C@H]2c2ccc(F)cc2)cc1,38.02%
14,O=C(O)C(F)(F)F.O=C(O)C(F)(F)F.O=C(O)C(F)(F)F.c1cc(CNCC2OCCc3cn(CC4CCOCC4)nc32)ccn1 (stereo not given),-7.498%
15,Cc1cnn(C2CN(Cc3nc(-c4ccccn4)no3)C2)c1,-25.23%
16,Cc1occc1C(=O)N1CCC2(CC1)CN(c1ccccn1)CCO2.O=C(O)C(F)(F)F,15.62%
17,Cc1c(CN2CCCCC2)c(O)n(CCO)c(=O)c1C#N,38.65%
18,CC(OCC1CC1)C(=O)Nc1nccn1Cc1ccccc1 (stereo not given),51.13%
19,CC(=O)NCCCC(=O)N1CCC(Sc2cccc(C)c2)CC1,15.76%
20,COCCNC(=O)c1cc2c(c3ccccc3n2C)n1C(=O)N(C)C,18.89%
21,Cc1ccc(CN2CC[C@H]3OCC[C@@H](c4nc(C)no4)[C@H]3C2)cc1,12.84%
22,O=C(Nc1cncc(Br)c1O)c1ccon1,105.3%

row,SMILES,Percent Effect
1,Oc1ccc(Cl)cc1CNCc1ccccc1C(F)(F)F,6.779%
2,COc1ccc(C2(NCc3c(C)nc4c(C)cccn34)CCCC2)cc1.O=C(O)CC(O)(CC(=O)O)C(=O)O,60.04%
3,CNC(=O)[C@@H]1CC[C@@H]2[C@@H](CCN2Cc2ccccc2F)O1.O=C(O)C(F)(F)F,-11.16%
4,O=C(Nc1ccnn1Cc1ccc(Cl)cc1)C1CCS(=O)(=O)C1 (stereo not given),-30.31%
5,NC(=O)C1CN(C(=O)Nc2cc(Cl)cc(Cl)c2)CCO1 (stereo not given),103.4%
6,O=C(Nc1cccc(C(F)(F)F)c1)N1CCN(CCn2ccnc2)CC1,98.5%
7,c1ccc(C2CCCN(c3cncc(-n4cccn4)n3)CC2)cc1 (stereo not given),42.47%
8,N#Cc1c(Cl)nsc1NCc1ccc(N2CCCC(C(N)=O)C2)cc1 (stereo not given),80.86%
9,NCc1cn(-c2ccccc2C(=O)NCc2ccccc2Cl)cn1,-8.218%
10,Cc1ccc(S(=O)(=O)Nc2c(C)nc(N3CCCC3)nc2C)cc1,52.33%
11,Cc1cc2ccccc2n1CCC(=O)N1CCC[C@H]1C(N)=O,9.96%
12,COCCNC(=O)c1cccnc1Sc1cc(OC)ccc1OC,-23.48%
13,CCCN1CCN(Cc2cc(Cl)cc(Cl)c2)[C@H]2CS(=O)(=O)C[C@H]21,-17.23%
14,COCCN1C[C@@H]2[C@@H](OC)CCN(S(=O)(=O)c3cccnc3)[C@@H]2C1.O=C(O)C(F)(F)F.O=C(O)C(F)(F)F,21.64%
15,N#Cc1nc(COc2ccc3c(c2)OCO3)oc1NC1CC1,0.1825%
16,Cc1nn(C)c2c(=O)n(CC(=O)NCc3ccc(N(C)C)cc3)ccc12,96.11%
17,CCCc1nnnn1CC(=O)NCc1cccc(C)c1,14.77%
18,COc1cccc(CN2CCN(c3noc(C(C)C)n3)CC2)c1F,42.13%
19,NCCc1nc(N(Cc2nccs2)C2CC2)c2ccccc2n1,-24.34%
20,Cc1cc(N(C)CCC(O)c2ccccc2)n2nccc2n1 (stereo not given),-28.51%
21,CCNC(=O)CS(=O)(=O)NC1CCC(C)CC1 (stereo not given),-36.82%
